Screens deposited in PubChem by National Center for Advancing Translational Sciences (NCATS).
ATXN viability: viability counter-screen for ATXN expression inhibitors. AID 651635. hit rate 0.49% among 400,000. Potency, µM (top dose mostly 56.7 µM), most hits filed as cytotoxic. S2 cells (HEK-293 line with an ATXN2-luciferase reporter) viability, CellTiter-Fluor protease fluorescence, 24 h; note: potency is the fitted concentration of half-maximal effect; nearly all actives have a fitted effect of over 40% in size
ATXN2 expr inh: inhibitors of ATXN2 expression; HEK-293 ATXN2-luciferase reporter, luminescence, 24 h; Potency, µM (titrated, usually from 57 µM), without a hit: at the top dose activity change, negative = inhibition, actives largely listed as inhibitors; hit rate 0.72% among 360,000; AID 1745845; note: potency is the fitted concentration of half-maximal effect; % is set by controls: 0 for no effect and ±100 for the full control effect; nearly all actives have a fitted effect of over 55% in size
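qHTS (up to 57 uM final) was run with 24 h compound exposure of reporter cells at 37 °C. Each well was multiplexed: SteadyGlo luminescence measured ATXN2-luciferase expression after a fluorogenic Gly-Phe-AFC viability readout (25 uM final).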
USP2a block: USP2a (human) protease inhibition; O75604; USP2 core, Ub-CHOP2 coupled fluorogenic reporter, 485/531; Potency, µM (highest dose often 38.3 µM), inactives show top-dose activity change, negative = inhibition, most hits filed as inhibitors; hit rate 0.01% among 330,000;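 note: potency is the fitted concentration of half-maximal effect; plate controls were DMSO wells for no effect and full inhibition by NEM control for full effect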
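Cell-free coupled assay: 10nM USP2 core preincubated 30min RT with compound in Tris-HCl pH 8.0/CaCl2/CHAPS buffer, then 25nM Ub-CHOP2 and 25nM reporter substrate; fluorescence (Ex 485/Em 531) read after 60min RT, normalized to NEM inhibition, concentration-response curves fitted.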
USP1 inh: blocks the human USP1/UAF1 deubiquitinase complex; O94782; hit rate 0.23% among 390,000; recombinant USP1/UAF1, Ub-Rhodamine cleavage fluorescence; Potency, µM (highest dose often 57.1 µM), for inactives: top-dose activity change, negative = inhibition, most hits filed as inhibitors; AID 743255; note: potency is the fitted concentration of half-maximal effect; % is set by controls: 0 for no effect and ±100 for the full control effect; nearly all actives have a fitted effect of over 60% in size
Target sequence (O94782 whole entry, looked up): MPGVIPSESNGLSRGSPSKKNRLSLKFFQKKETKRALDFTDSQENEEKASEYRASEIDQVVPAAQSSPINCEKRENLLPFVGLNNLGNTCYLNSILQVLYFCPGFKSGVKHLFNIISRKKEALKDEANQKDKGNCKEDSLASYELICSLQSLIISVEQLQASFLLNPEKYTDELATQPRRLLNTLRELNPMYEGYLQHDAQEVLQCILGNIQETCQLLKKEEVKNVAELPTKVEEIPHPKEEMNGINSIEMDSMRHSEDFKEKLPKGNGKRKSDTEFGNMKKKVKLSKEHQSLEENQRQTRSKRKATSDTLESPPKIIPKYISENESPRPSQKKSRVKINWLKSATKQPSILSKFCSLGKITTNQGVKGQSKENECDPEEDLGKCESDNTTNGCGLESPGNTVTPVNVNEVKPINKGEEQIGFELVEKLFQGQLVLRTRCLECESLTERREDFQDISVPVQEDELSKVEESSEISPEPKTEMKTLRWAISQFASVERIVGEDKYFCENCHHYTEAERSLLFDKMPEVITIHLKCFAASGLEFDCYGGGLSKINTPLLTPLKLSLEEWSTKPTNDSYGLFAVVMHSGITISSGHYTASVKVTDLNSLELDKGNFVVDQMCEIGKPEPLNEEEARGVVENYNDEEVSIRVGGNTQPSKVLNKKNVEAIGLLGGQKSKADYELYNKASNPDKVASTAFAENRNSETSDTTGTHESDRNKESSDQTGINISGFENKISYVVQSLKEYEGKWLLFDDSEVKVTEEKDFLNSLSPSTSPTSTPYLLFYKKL
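In this screen, compounds sit with the deubiquitinase complex (1nM) for 15 min at room temperature before Ub-Rho is added at 150nM final. Fluorescence rise is then followed for 6 reads every 60 seconds.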
IL-1B inflam inh: inflammasome signaling inhibition, IL-1 beta readout | THP-1 LPS/ATP IL-1B secretion, AlphaLISA, 16 h; active compounds read low | activity change, % at 57.5 µM | hit rate 4.7% among 360,000; in the data active = activity change below about -50%; inconclusive = mostly about -30% to -49%; note: % is set by controls: 0 for no effect and ±100 for the full control effect
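Secreted IL-1B measured by AlphaLISA bead assay after 16 h compound exposure of THP-1 cells; compounds (final up to 57.5 uM) added 1 h before LPS (250 ng/mL) and ATP (1.25 mM) stimulation; lower signal means less secretion.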
Active calls of the source: *; i = inactive; ? = inconclusive; nt = no result given; [ ] = remark or other dose. An excerpt weighted towards active compounds, which were near 4.8% of everything screened. Unless noted, calls come from the whole dose curve; as a rule, active = well fitted curve in the direction sought with a large enough effect; inconclusive = small, poorly fitted or top-dose-only effect, or another doubt; inactive = no such curve, though single readings can be large; an effect the other way counts as inactive or inconclusive.

SMILES	ATXN viability	ATXN2 expr inh	USP2a block	USP1 inh	IL-1B inflam inh
CC(C)(C)Cn1c(N)nc2ccc(-c3[nH]c(C(C)(C)C)nc3-c3ccc(F)cc3)nc21	nt	27µM*	nt	nt	nt
COc1ccc(-c2nnc(Nc3ccc(OCC(N)=O)cc3)c3ccccc23)cc1	i	-12%	nt	-21%	nt
CN(C)c1ccc(/C=C/C(=O)c2ccccc2O)cc1	i	74%	1%	?	3
N#Cc1c(N)nc(Sc2ccc(Cl)cc2)c(C#N)c1-c1ccccc1Cl	?	-15%	1%	-9%	-96*
N=C(N)SCc1ccccc1Cl	i	3%	5%	-10%	-80*
CC(=O)NC(c1ccc2ccccc2c1)c1ccc2cccnc2c1O (centres undefined)	i	2.8µM*	-3%	-12%	139
C#CCN(C[C@@H]1[C@@H](OC(=O)NCc2ccccc2)[C@@H](OC(=O)NCc2ccccc2)CN(C(=O)OC(C)C)N1C(=O)OC(C)C)S(=O)(=O)c1ccc(C)cc1	i	1%	nt	-13%	-58*
O=C(Nc1cccc(-c2csc(Nc3cccc(C(F)(F)F)c3)n2)c1)c1cc([N+](=O)[O-])cc(C(F)(F)F)c1	i	6%	-5%	-9%	4
COC(=O)c1c(N)sc(Cc2ccccc2)c1C	i	4%	2%	-18%	3
CN1C(=O)N(CC(=O)NCc2ccc(Cl)cc2Cl)C(=O)C12CCCCC2	i	-12%	0%	-6%	-54*
CC[C@H]1OC(=O)C[C@@H](O)[C@H](C)[C@@H](O[C@@H]2O[C@H](C)C[C@H](N(C)C)[C@H]2O)[C@@H](CC=O)C[C@@H](C)C(=O)C=C[C@]2(C)O[C@H]2[C@@H]1C	nt	nt	-5%	nt	nt
N#Cc1cc(C(=O)c2ccccc2OCC(=O)Nc2ccccc2Cl)cn(C2CCCCC2)c1=O	i	-11%	-1%	-5%	-5
O=C(Cn1cncn1)NCC1Cc2cc(-c3ccsc3)cc(Cl)c2O1 (centres undefined)	i	nt	nt	nt	nt
CCCc1cc(=O)[nH]c(SCC(=O)c2cc(C)n(CC(F)(F)F)c2C)n1	i	-10%	2%	-21%	59
O=C(NCc1ccncc1)C1Cc2c(-c3ccccc3Oc3ccccc3)ccnc2O1 (centres undefined)	?	0%	nt	nt	-59*
CC1(C)S[C@@H]2[C@H](NC(=O)C(c3ccccc3)S(=O)(=O)O)C(=O)N2[C@H]1C(=O)O (some centres undefined)	i	-4%	nt	nt	nt
O=C1/C(=C/c2ccccc2)CCc2ccc(Cl)nc21	?	?	nt	-18%	-105*
Cc1c(C(=O)NCc2ccc(C(F)(F)F)cc2)sc(=O)n1Cc1cccc(F)c1	i	?	nt	nt	40
Cc1cccc(Cn2c(CN3CCC(C(=O)NCCc4ccccc4)CC3)cc3ccccc32)c1	?	-17%	nt	-18%	nt
O=C1c2ccccc2C(=O)c2c1cccc2-n1nnc2ccccc21	i	-16%	9%	-14%	19
CCOC(=O)C1(Cc2cccc(OC)c2)CCN(Cc2cccc(OCC)c2O)CC1	i	-29%	2%	-20%	-90*
CC(C)CCCC(C)NCCC(C)C (centres undefined)	i	-2%	nt	nt	nt
CC1(C)Cc2c(c(N3CCCC3)nc3sc4c(N5CCN(CCO)CC5)ncnc4c23)CO1	?	-24%	-3%	-16%	-61*
CCCCN(C(=O)c1cc(-c2ccc(F)cc2)nc2ccccc12)c1c(N)n(CCCC)c(=O)[nH]c1=O	?	?	2%	-5%	-70*
Cc1c(C(=O)NCc2cccc([N+](=O)[O-])c2)sc(=O)n1Cc1ccccc1F	i	-24%	nt	nt	?
SMILES	ATXN viability	ATXN2 expr inh	USP2a block	USP1 inh	IL-1B inflam inh
CCC1CN(CCNC(=O)c2ccc3c(c2)OCO3)Cc2cc(OC)ccc2O1 (centres undefined)	i	nt	nt	nt	nt
Cc1cc(NC(=O)COn2nnc3ccc(S(C)(=O)=O)cc32)ccc1Br	?	nt	7%	-19%	-14
Cc1c(C)n(CCCN(C)C)c2ncnc(NC3CCCCC3)c12	?	29%	1%	-12%	-53*
CCN1/C(=C/C=C/c2sc3ccccc3[n+]2CC)Sc2ccccc21	11µM*	7.1µM*	-1%	?	-105*
O=c1oc2cc(Oc3ccc(C(F)(F)F)cc3[N+](=O)[O-])ccc2c2c1CCC2	i	-7%	6%	0%	-23
COc1ccc(-n2ccn(CC(=O)Nc3ccc(C)cc3C)c(=O)c2=O)cc1	nt	nt	nt	-10%	nt
CCOc1ccc(NC(=O)NCCN2CCN(c3cc(Cl)ccc3C)CC2)cc1	i	-11%	nt	-26%	nt
C=C1CCC[C@]2(C)C[C@H]3OC(=O)C(CNCCN(C)C)[C@H]3CC12 (some centres undefined)	i	-5%	2%	-11%	0
Cc1cc(C(=O)Nc2ccncc2)ccc1[N+](=O)[O-]	i	-3%	4%	-8%	-4
COc1ccc(CN(Cc2nc3ccccc3c(=O)[nH]2)C(=O)NC2CCCCC2)cc1	i	8%	1%	-14%	-58*
Cc1ncc2c(c1CNS(=O)(=O)N(C)C)CCN(C(=O)c1ccc(F)cc1Cl)C2	i	nt	nt	nt	nt
Cc1ccccc1NC(=O)N1CCCC(c2nc(-c3ccc(C(C)C)cc3)no2)C1 (centres undefined)	?	-24%	3%	-13%	-77*
CC1CCCCC1NC(=O)COC(=O)c1c2c(nc3ccccc13)/C(=C/c1ccco1)CC2 (centres undefined)	nt	11%	?	-22%	-15
Cc1ccc2cc(CN(CCCO)S(=O)(=O)c3ccccc3F)c(=O)[nH]c2c1C	i	-23%	0%	1%	-59*
Cc1cccc(N(CC(=O)NCCSCc2cccc(Cl)c2)S(=O)(=O)c2ccccc2)c1C	i	0%	nt	-24%	nt
CCN(CC)c1ccc(NC(=O)c2ccc(S(=O)(=O)N3CCOCC3)cc2)cc1	i	-3%	1%	-20%	-51*
O=C(COC(=O)c1ccc2c(c1[N+](=O)[O-])C(=O)c1ccccc1C2=O)NC1CC1	28µM*	-16%	0%	-14%	-77*
COc1ccc(CCNC(=O)c2ccc(CSc3ccccc3)o2)cc1	nt	-11%	-1%	-25%	-59*
N#Cc1ccc(-c2ccc(OCC(=O)Nc3cccnc3)cc2)cc1	i	-34%	2%	2%	-52*
Cc1ccc(C)c(N2N=C(C(=O)Nc3ccc(N4CCOCC4)cc3)CCC2=O)c1	i	0%	1%	-1%	3
COc1ccc(C(=O)OCc2c(C)noc2C)cc1	i	21%	-1%	-11%	0
O=C(c1cc(COc2ccc(F)cc2F)on1)N1CC2C[C@@H]3CC1C[C@H](C2)C3	i	16%	-2%	-24%	-98*
CCn1nc(C)cc1C(=O)NCC1Cc2cc(C)cc(-c3ccccc3C(=O)OC)c2O1 (centres undefined)	i	nt	nt	nt	nt
